# Measured values reported in PubChem BioAssay (NCATS).
# Results filed as inconclusive are left out. A call without a number means that no potency is given here. A number with no mark means an inactive call. Active and inactive are the calls of the source. Calls follow the shape of the dose curve; as a rule, active = well fitted curve in the direction sought with a large enough effect; inconclusive = small, poorly fitted or top-dose-only effect, or another doubt; inactive = no such curve, though single readings can be large; an effect the other way counts as inactive or inconclusive.
# What was measured:
# [1] = test system: MCC-26; assay: qHTS assay to identify novel small-molecules to repurpose for Merkel cell carcinoma treatment (AID 1296009); settings: MCC and control cell lines, CellTiter-Glo viability, 72 h; series mostly up to 46 µM; also: nearly all actives have a fitted effect of over 60% in size
# Procedure, shortened: (§1)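 CellTiter-Glo luminescence after 72 hr compound exposure at 37 degree celsius gave cell viability. Libraries NPC and MIPE were run as 8- and 11-point dose responses; RLUs normalized to DMSO (negative) and no-cell (cytotoxicity) controls.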
# [2] = test system: MKL-1; assay: as above; settings: MCC and control cell lines, CellTiter-Glo viability, 72 h; series mostly up to 46 µM
# Procedure, shortened: as §1
# [3] = test system: MKL-2; assay: as above; settings: MCC and control cell lines, CellTiter-Glo viability, 72 h; series mostly up to 46 µM
# Procedure, shortened: as §1
# [4] = test system: UISO; assay: as above; settings: MCC and control cell lines, CellTiter-Glo viability, 72 h; series mostly up to 46 µM
# Procedure, shortened: as §1
# [5] = test system: WaGa; assay: as above; settings: MCC and control cell lines, CellTiter-Glo viability, 72 h; series mostly up to 46 µM
# Procedure, shortened: as §1
# [6] = test system: C33A; assay: Primary qHTS to identify gynecologic anti-cancer compounds using libraries of approved drugs and bioactive compounds (AID 1345084); settings: Gynecologic cancer cell panel viability, ATPlite luminescence, 48 h; series mostly up to 57.5 µM; also: nearly all actives have a fitted effect of over 55% in size
# Procedure, shortened: (§2)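 48 h compound exposure at 37 C, 5% CO2; five-point qHTS. ATPlite luminescence readout of cell ATP.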
# [7] = test system: CASKI; assay: as above; settings: Gynecologic cancer cell panel viability, ATPlite luminescence, 48 h; series mostly up to 57.5 µM
# Procedure, shortened: as §2
# [8] = test system: Es-2; assay: as above; settings: Gynecologic cancer cell panel viability, ATPlite luminescence, 48 h; series mostly up to 57.5 µM
# Procedure, shortened: as §2
# [9] = test system: HeLa; assay: as above; settings: Gynecologic cancer cell panel viability, ATPlite luminescence, 48 h; series mostly up to 57.5 µM
# Procedure, shortened: as §2
# [10] = test system: Hek293T; assay: as above; settings: Gynecologic cancer cell panel viability, ATPlite luminescence, 48 h, control line for the selectivity index; series mostly up to 57.5 µM
# Procedure, shortened: as §2
# [11] = test system: JEG-3; assay: as above; settings: Gynecologic cancer cell panel viability, ATPlite luminescence, 48 h; series mostly up to 57.5 µM
# Procedure, shortened: as §2
# [12] = test system: OV90; assay: as above; settings: Gynecologic cancer cell panel viability, ATPlite luminescence, 48 h; series mostly up to 57.5 µM
# Procedure, shortened: as §2
# [13] = test system: PA-1; assay: as above; settings: Gynecologic cancer cell panel viability, ATPlite luminescence, 48 h; series mostly up to 57.5 µM
# Procedure, shortened: as §2
# [14] = test system: Tov-21-G; assay: as above; settings: Gynecologic cancer cell panel viability, ATPlite luminescence, 48 h; series mostly up to 57.5 µM
# Procedure, shortened: as §2
# [15] = test system: Tov112D; assay: as above; settings: Gynecologic cancer cell panel viability, ATPlite luminescence, 48 h; series mostly up to 57.5 µM
# Procedure, shortened: as §2
# [16] = Drug repurposing screens with cells derived from glioblastoma tumor samples (AID 1345199); settings: GBM patient neurospheres viability, ATP luminescence, 48 h; for Potency: tumour line A; as to all read-outs here: nearly all actives have a fitted effect of over 40% in size
# Procedure, shortened: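 Primary testing used CD133+ neurospheres from four GBM patients, seven concentrations, 48 h exposure and ATP-based viability; confirmation added three slower-growing patient lines.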
# [17] = test system: CAOV3; assay: Primary qHTS to identify gynecologic anti-cancer compounds using libraries of approved drugs and bioactive compounds (AID 1345084); settings: Gynecologic cancer cell panel viability, ATPlite luminescence, 48 h; series mostly up to 57.5 µM; also: nearly all actives have a fitted effect of over 55% in size
# Procedure, shortened: as §2
# [18] = test system: SKOV3; assay: as above; settings: Gynecologic cancer cell panel viability, ATPlite luminescence, 48 h; series mostly up to 57.5 µM
# Procedure, shortened: as §2
# [19] = test system: MCC-13; assay: qHTS assay to identify novel small-molecules to repurpose for Merkel cell carcinoma treatment (AID 1296009); settings: MCC and control cell lines, CellTiter-Glo viability, 72 h; series mostly up to 46 µM; also: nearly all actives have a fitted effect of over 60% in size
# Procedure, shortened: as §1
# [20] = at 45.9 µM (top of the series), tumour line B
# [21] = at 45.9 µM (top of the series), tumour line D
# Potency is read from the fitted curve at half-maximal effect.
smiles,measurement,setting,value
CN1C(=O)CN=C(c2ccccc2)c2cc(Cl)ccc21,Potency,[1],inactive
same,Potency,[2],inactive
same,Potency,[3],inactive
same,Potency,[4],inactive
same,Potency,[5],inactive
same,Potency,[6],inactive
same,Potency,[7],inactive
same,Potency,[8],inactive
same,Potency,[9],inactive
same,Potency,[10],inactive
same,Potency,[11],inactive
same,Potency,[12],inactive
same,Potency,[13],inactive
same,Potency,[14],inactive
same,Potency,[15],inactive
same,"activity, negative = cell killing",[16]; [20],-4.05%
same,"activity, negative = cell killing",[16]; [21],-1.05%
CNC(=O)Oc1cccc2ccccc12,Potency,[6],inactive
same,Potency,[17],inactive
same,Potency,[7],inactive
same,Potency,[8],inactive
same,Potency,[9],inactive
same,Potency,[10],inactive
same,Potency,[11],inactive
same,Potency,[13],inactive
same,Potency,[18],inactive
same,Potency,[14],inactive
same,Potency,[15],inactive
same,Potency,[16],35.5 µM (active)
CC[C@H]1C[C@@H]2C[C@H]3c4[nH]c5ccc(OC)cc5c4CCN(C2)[C@@H]13,Potency,[19],inactive
same,Potency,[1],inactive
same,Potency,[5],42.4 µM (active)
same,Potency,[6],inactive
same,Potency,[17],inactive
same,Potency,[7],inactive
same,Potency,[8],inactive
same,Potency,[9],inactive
same,Potency,[10],inactive
same,Potency,[11],inactive
same,Potency,[12],31.6 µM (active)
same,Potency,[18],inactive
same,Potency,[14],inactive
same,Potency,[15],inactive
CNC(C)Cc1ccc2c(c1)OCO2 (configuration not stated),Potency,[19],inactive
same,Potency,[3],inactive
same,Potency,[6],inactive
same,Potency,[17],inactive
same,Potency,[7],inactive
same,Potency,[8],inactive
same,Potency,[9],inactive
same,Potency,[10],inactive
same,Potency,[11],inactive
same,Potency,[12],inactive
same,Potency,[13],inactive
same,Potency,[18],inactive
same,Potency,[14],inactive
same,Potency,[15],inactive
same,"activity, negative = cell killing","[16]; at 108 µM (top of the series), tumour line B",0.451%
same,"activity, negative = cell killing","[16]; at 108 µM (top of the series), tumour line D",-9%
same,Potency,[16],50.1 µM (active)
Clc1ccc(CSC(Cn2ccnc2)c2ccc(Cl)cc2Cl)cc1 (configuration not stated),Potency,[3],13.3 µM (active)
same,Potency,[4],26.6 µM (active)
same,Potency,[7],inactive
same,Potency,[8],inactive
same,Potency,[9],inactive
same,Potency,[11],inactive
same,Potency,[13],inactive
same,Potency,[14],inactive
same,Potency,[15],inactive
same,Potency,[16],2.24 µM (active)
CCO[C@H]1O[C@@H]2OC3(C)CC[C@H]4[C@H](C)CC[C@@H]([C@H]1C)[C@@]24OO3,Potency,[19],inactive
same,Potency,[1],inactive
same,Potency,[2],inactive
same,Potency,[5],18.8 µM (active)
same,Potency,[6],inactive
same,Potency,[17],inactive
same,Potency,[7],inactive
same,Potency,[8],inactive
same,Potency,[9],inactive
same,Potency,[11],inactive
same,Potency,[12],inactive
same,Potency,[13],inactive
same,Potency,[18],inactive
same,Potency,[14],inactive
same,Potency,[15],inactive
CN1C(=O)[C@@H](NC(=O)c2cc3ccccc3[nH]2)N=C(c2ccccc2)c2ccccc21,Potency,[19],inactive
same,Potency,[2],inactive
same,Potency,[3],inactive
same,Potency,[5],inactive
same,Potency,[6],inactive
same,Potency,[9],inactive
same,Potency,[10],inactive
same,Potency,[11],inactive
same,Potency,[13],inactive
same,Potency,[14],inactive
same,Potency,[15],inactive
same,"activity, negative = cell killing",[16]; [20],8.15%
same,"activity, negative = cell killing",[16]; [21],-1.15%
CCC(OC(C)=O)C(CC(C)NC)(c1ccccc1)c1ccccc1 (configuration not stated),Potency,[4],49.1 µM (active)
same,Potency,[17],39.8 µM (active)
same,Potency,[9],31.6 µM (active)
same,Potency,[14],inactive
CN1CCC(N(Cc2ccccc2)c2ccccc2)CC1,Potency,[19],inactive
same,Potency,[1],inactive
same,Potency,[2],inactive
same,Potency,[4],inactive
same,Potency,[6],inactive
same,Potency,[17],inactive
same,Potency,[7],inactive
same,Potency,[8],inactive
same,Potency,[9],inactive
same,Potency,[10],inactive
same,Potency,[11],inactive
same,Potency,[13],inactive
same,Potency,[18],inactive
same,Potency,[14],inactive
same,Potency,[15],inactive
CC[n+]1c(-c2ccccc2)c2cc(N)ccc2c2ccc(N)cc21,Potency,[2],0.668 µM (active)
same,Potency,[3],0.944 µM (active)
same,Potency,[4],7.5 µM (active)
same,Potency,[5],0.75 µM (active)
same,Potency,[6],1.12 µM (active)
same,Potency,[7],20 µM (active)
same,Potency,[12],14.1 µM (active)
same,Potency,[13],1.26 µM (active)
same,Potency,[14],15.8 µM (active)
same,Potency,[15],1.41 µM (active)
